The list is not random: actives were taken first. Their share in the collection is about 2.7%.
FID counter: counter-screen for HCV NS3 helicase inhibitors: DNA intercalator displacement | DNA fluorescent intercalator displacement, fluorescence | inhibition, % at 7.9 µM | hit rate 0.17% among 290,000 | AID 1845; in the data active means inhibition above about 37%;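 further: 0% = vehicle and 100% = reference compound; higher means more ethidium bromide displaced from hairpin DNA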
PP1 inh: PP1-alpha (human) inhibition in PP5 counter-screen | P62136 | purified PP1alpha, OMFP fluorescence | inhibition, % at 6.7 µM | hit rate 0.9% among 320,000 | AID 2235;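 active means inhibition above the mean inhibition of all tested compounds plus 3 SD, computed separately for each screening campaign, cut at about 15% in these data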
Target sequence (P62136 whole entry, looked up): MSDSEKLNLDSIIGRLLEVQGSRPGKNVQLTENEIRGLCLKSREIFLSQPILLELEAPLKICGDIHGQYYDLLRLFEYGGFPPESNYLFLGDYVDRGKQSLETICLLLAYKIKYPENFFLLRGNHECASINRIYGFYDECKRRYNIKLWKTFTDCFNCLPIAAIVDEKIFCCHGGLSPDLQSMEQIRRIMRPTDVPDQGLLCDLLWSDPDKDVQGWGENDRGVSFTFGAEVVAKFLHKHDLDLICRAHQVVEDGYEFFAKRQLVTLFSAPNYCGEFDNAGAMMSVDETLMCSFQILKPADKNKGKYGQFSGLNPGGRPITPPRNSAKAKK
PP5 primary: blocks human protein phosphatase 5 activity | P53041 | purified PP5c, OMFP substrate fluorescence | inhibition, % at 6.7 µM | hit rate 0.18% among 320,000 | AID 1987;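 active means inhibition above the campaign's mean inhibition across all tested compounds plus 3 SD, cut at about 9.5% in these data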;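 further: 0% = DMSO only and 100% = 100 µM cantharidin control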
ANO1 block: inhibitors of mouse TMEM16A calcium-activated chloride channel; hit rate 1.2% among 310,000; Q8BHY3; normalized B-score (activity score, 25-100; higher = stronger inhibition) at 10 µM; HEK293 TMEM16A/YFP iodide influx fluorescence, ionomycin;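 active means ratio plate-corrected score three or more library SD toward inhibition, starting fluorescence score within five deviations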;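 further: score derived from kinetic fluorescence span divided by baseline fluorescence per well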
ANO1 activ: activators or potentiators of mouse TMEM16A chloride channel; Q8BHY3; HEK293 TMEM16A/YFP-H148Q/I152L, iodide quench fluorescence; active compounds read low; B-score at 10 µM; hit rate 0.3% among 340,000; AID 623877;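 active means fluorescence-ratio B-score plate-corrected deviation score at least 3 library SD below zero, with starting fluorescence score within 5 deviations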;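 further: channel opened by trigger with iodide after compound preincubation; score built on the fluorescence ratio of max minus min over baseline; more negative score means more quench and so TMEM16A activation or potentiation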
PREPL inh: inhibitors of human prolyl oligopeptidase-like enzyme PREPL; Q4J6C6; recombinant PREPL, fluorescence polarization activity-based probe; inhibition, % at 5.96 µM; hit rate 0.68% among 320,000; in the data active means inhibition above about 43%;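 further: 0% = enzyme with DMSO and 100% = wells lacking enzyme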
PP5 conf: PP5 (human) inhibition, confirmation | Purified PP5, fluorogenic phosphatase substrate, fluorescence | hit rate 22% among 460 | inhibition, % at 6.7 µM | shares compounds with PP5 primary; in the data active means inhibition above about 9.5%
PP1 inh counter: counter-screen for PP5 inhibitors: human PP1 phosphatase inhibition; hit rate 4% among 460; PP1 enzyme, fluorescent phosphatase substrate; shares compounds with PP5 primary; inhibition, % at 6.7 µM; in the data active means inhibition above about 16%
* marks the source's active call; other numbers are inactive results; i = inactive; · = no result given.

SMILES	FID counter	PP1 inh	PP5 primary	ANO1 block	ANO1 activ	PREPL inh	PP5 conf	PP1 inh counter
CC(=O)Nc1nc(C)cs1	1	-11	0	i	i	-3	·	·
CCOC(=O)c1cccc(NC(=O)CSc2nnc(COc3ccccc3)n2CC)c1	-5	-3	12*	i	i	-2	-5	-3
O=C(O)CCCN1C(=O)C2C3CCC(O3)C2C1=O (stereo unspecified)	-1	5	17*	i	i	15	7	4
CCOC(=O)Cc1csc(NC(=O)c2ccc(Cl)nc2)n1	-10	0	13*	i	i	17	-7	-3
Cc1ccc(S(=O)(=O)N2CCOCC2)cc1NC(=O)COC(=O)CSc1ccc(Br)cc1C	-24	1	11*	i	i	12	1	6
Cc1cccc(NC(=O)C23CCC(C)(C2Br)C3(C)C)c1 (stereo unspecified)	-16	4	0	i	i	12	·	·
CC(=O)NS(=O)(=O)c1ccc(NC(=O)CSc2ccc(C)cc2)cc1	-5	-1	-1	i	i	10	·	·
CCOC(=O)NC(NC(=S)Nc1ccccc1[N+](=O)[O-])C(Cl)(Cl)Cl (stereo unspecified)	5	-5	11*	i	i	7	-6	-4
CCCCOc1ccc(C(=O)Nc2ccc(N3CCN(C(C)=O)CC3)cc2)cc1	-3	-7	12*	i	i	15	-4	-4
COc1ccc(N2C(=O)CC(NNc3nc4ccccc4s3)C2=O)cc1 (stereo unspecified)	-12	-2	12*	i	i	11	0	0
COc1ccccc1-c1noc(-c2ccccc2C(=O)Nc2cccnc2)n1	-10	3	10*	i	i	6	-4	-2
COc1ccc(OC)c(NC(=O)c2cc3c(=O)n4ccccc4nc3n2C)c1	2	0	2	i	i	21	·	·
CC(=O)Nc1ccc(S(=O)(=O)N2CCN(c3cc(C)nc4ccccc34)CC2)cc1	18	-3	1	i	i	-5	·	·
Cc1nn(CC(=O)NCCN2CCCCC2C)c(=O)c2cc(-c3ccccc3)nn12 (stereo unspecified)	18	-6	-2	i	i	6	·	·
COc1cc2c(cc1OC)C(c1cccs1)N(C(=O)C(C)C)CC2 (stereo unspecified)	-29	0	9.9*	i	i	-6	-5	-5
CCC(C(=O)NCc1ccco1)n1nc(C)n2c(cc3occc32)c1=O (stereo unspecified)	-9	-3	2	i	i	2	·	·
CCC(=O)NC(c1cccs1)c1cc(Cl)c2cccnc2c1O (stereo unspecified)	-4	12	1	i	i	2	·	·
CN1CCC(CC(C(=O)N2CCCC2)(c2ccccc2)c2ccccc2)C1 (stereo unspecified)	·	·	·	·	i	·	·	·
CC(=O)/C(N=Nc1cccc(C(F)(F)F)c1)=C(\C)O	-1	-9	-2	i	i	9	·	·
CCOc1cc(-c2cc(-c3ccc(C)cc3)nc(N)c2C#N)ccc1O	-25	1	9.7*	i	i	33	0	3
CCOc1ccccc1OCCC(=O)OCC(=O)Nc1c(C)cc(C)cc1C	·	-3	-1	i	i	-11	·	·
COc1ccc(NC(=S)Nc2ccc3nsnc3c2)cc1	3	3	12*	i	i	43	47*	0
CN(Cc1ccccc1)S(=O)(=O)c1ccc(N2CCOCC2)nc1	-13	-1	2	i	i	1	·	·
O=C(O)c1nnn(-c2cc(C(F)(F)F)cc(C(F)(F)F)c2)c1-c1ccccc1	-17	4	20*	i	i	8	-2	-2
Cn1nnnc1NCc1cccc(Cl)c1Cl	-2	1	15*	i	i	-18	-1	-3
SMILES	FID counter	PP1 inh	PP5 primary	ANO1 block	ANO1 activ	PREPL inh	PP5 conf	PP1 inh counter
CS(=O)(=O)c1nc(-c2ccc(Br)cc2)cc(-c2ccccc2)c1C#N	-4	4	3	i	i	2	·	·
ONC(=Nc1ccccc1Cl)c1ccccc1Cl	-5	2	13*	i	i	-6	-1	0
CCCCC/C=C/C1=CC(=O)C[C@H](c2ccc(OC)cc2)C1	·	-1	-1	·	i	2	·	·
CC(=O)c1ccc2c(c1)N(CCCN(C)C)c1ccccc1S2	·	·	·	·	i	·	·	·
COC(=O)CCC(=O)OC1(C)C(=O)C=C2C=C(C3CC3)N(C3CCCC3)C=C2C1=O (stereo unspecified)	·	3	12*	i	i	15	32*	7
Cc1cc(NC(=O)CCSc2ccccc2)no1	-8	-3	-1	i	i	4	·	·
O=C(COC(=O)CN1C(=O)NC2(CCCC2)C1=O)Nc1c(Cl)cccc1C(F)(F)F	·	-4	1	i	i	0	·	·
Cc1ccccc1CSc1nnc(-c2ccccn2)n1C	-18	1	23*	i	i	-5	-3	-1
CN(Cc1ccccc1)C(=O)c1ccc(NC(=O)c2ccccc2)cc1	-45	1	1	i	i	-7	·	·
O=C(O)CC1(CC(=O)NCc2csc(-c3cccs3)n2)CCCCC1	-23	-3	1	i	i	11	·	·
O=C(NC1(O)C(=O)c2ccccc2C1=O)c1c(Cl)cccc1Cl	1	3	16*	i	i	15	42*	7
CCN(CC)C1=CC2=CC(=C(C#N)C#N)CCC2CC1 (stereo unspecified)	-17	-47	-61	i	i	18	-142	-48
O=C1c2ccccc2C(=O)C12OC2c1ccc(Cl)cc1 (stereo unspecified)	1	1	11*	i	·	-5	32*	4
O=C1C(O)=C(O)C(=O)c2ccccc21	·	6	13*	i	i	11	14*	28*
CCN(CC)c1ccc2nc3c4ccccc4c(=O)cc-3oc2c1	-2	·	·	i	·	·	·	·
CCCCCO	·	-5	-2	·	i	-1	·	·
CCc1sc(N(C(=O)Cc2ccccc2)c2ccccc2)nc1-c1ccccc1	0	-3	3	i	i	5	·	·
